Measurements as given in the supplement of paper PMC10849652.
Targets with a hit are over-represented here; the source holds about 8,800 in all. About 0.5% of all pairs of compound and target were hits.

Tests used:
Experiment in all cases: log2 fold change, soluble protein after heating vs DMSO (PISA); higher = thermal stabilisation; K562 lysate, 10 uM; active = over 0.2 and 3.5 SD of the protein, either way, in both replicates (recomputed)
[1] = compound: C#Cc1cccc(Nc2ncnc3cc(OCCOC)c(OCCOC)cc23)c1 [erlotinib]
Summary of the method: (§1)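 Thermal stability, expressed as log-two fold change relative to solvent controls, is given from duplicates. Crude K562 extract in PBS pH 7.4 with 1 mM MgCl2, at 1 mg/mL protein, was treated with 10 μM compound for 30 min and heated in aliquots for 3 min across 48°C-58°C. After pooling, adjustment to 0.5% NP-40 at 4°C and centrifugation at 21,000xg for 90 min, supernatant protein was measured by TMTpro 16plex LC-MS/MS with channel sums equalised.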

[2] = compound: C/C(=N\NC(=O)C1=CC(=CC=C1)S(=O)(=O)N2CCOCC2)/C3=C(C=CC(=C3)Cl)O
Summary of the method: as §1

[3] = compound: C1=CC(=CC=C1C2=NC3=C(N2)C=C(C=C3)C(=O)N)OC4=CC=C(C=C4)Cl
Summary of the method: as §1

[4] = compound: C1=CC2=C(C=CC(=C2)/C=C\3/C(=O)NC(=NCC4=CC=CS4)S3)N=C1
Summary of the method: as §1

[5] = compound: C1=CC2=NC=CN=C2C=C1/C=C/3\C(=O)NC(=O)S3
Summary of the method: as §1

[6] = compound: C1=CC=C(C=C1)C2=NC(=C(N2)C3=CC=NC=C3)C4=CC(=C(C=C4)Cl)O
Summary of the method: as §1

[7] = compound: C1=CC=C2C(=C1)C3=NNC4=CC=CC(=C43)C2=O
Summary of the method: as §1

[8] = compound: C1CCN(C1)C(=O)NC2=CC=CC(=C2)NC3=NC=C(C(=N3)NCCC4=CN=CN4)Br
Summary of the method: as §1

[9] = compound: C1CN(CCC1(CC2=CC=C(C=C2)Cl)N)C3=NC=NC4=C3C=CN4
Summary of the method: as §1

[10] = compound: C1COCCN1CCN2C3=CC=CC=C3N=C2NC(=O)C4=CC(=CC=C4)[N+](=O)[O-] [IRAK-1-4 Inhibitor I]
Summary of the method: as §1

[11] = compound: C=CC(=O)N1CCC[C@@H](n2nc(-c3ccc(Oc4ccccc4)cc3)c3c(N)ncnc32)C1 [ibrutinib]
Summary of the method: as §1

[12] = compound: CC(=O)c1cnc2ccc(-c3cc(Cl)c(O)c(Cl)c3)nc2c1N[C@H]1CC[C@H](CN(C)C)CC1
Summary of the method: as §1

[13] = compound: CC(C)(C)Cn1c(N)nc2ccc(-c3[nH]c(C(C)(C)C)nc3-c3ccc(F)cc3)nc21 [ralimetinib]
Summary of the method: as §1

[14] = compound: CC(C)(O)CC(=O)NCCn1ccc2ncnc(Nc3ccc(Oc4cccc(C(F)(F)F)c4)c(Cl)c3)c21
Summary of the method: as §1

[15] = compound: CC(C)C1=C2N=C(C=C(N2N=C1)NCC3=CC=CC=C3)NCCCCCCN
Summary of the method: as §1

[16] = compound: CC1=C(C(CC(=O)N1)C2=CC=C(C=C2)C(F)(F)F)C(=O)NC3=C(C=C4C(=C3)C=NN4)F
Summary of the method: as §1

[17] = compound: CC1=C(C2=C(C=C1)C(=O)C3=CC=CC=C3N2CCCN)C
Summary of the method: as §1

[18] = compound: CC1=C(C=C(C=C1)NC(=O)C2=CC(=CC=C2)C(C)(C)C#N)NC3=CC4=C(C=C3)N=CN(C4=O)C
Summary of the method: as §1

[19] = compound: CC1=C(C=C(C=C1)NC(=O)C2=CC(=CC=C2)N(C)C)NC(=O)C3=CC=C(C=C3)O
Summary of the method: as §1

[20] = compound: CC1=CC=C(C=C1)SC2=C3C=C(SC3=CN=C2)C(=O)N
Summary of the method: as §1

Measured: log2 fold change

TBCE (UniProt Q15813)
Sequence of UniProt Q15813 (Q15813 whole entry, looked up): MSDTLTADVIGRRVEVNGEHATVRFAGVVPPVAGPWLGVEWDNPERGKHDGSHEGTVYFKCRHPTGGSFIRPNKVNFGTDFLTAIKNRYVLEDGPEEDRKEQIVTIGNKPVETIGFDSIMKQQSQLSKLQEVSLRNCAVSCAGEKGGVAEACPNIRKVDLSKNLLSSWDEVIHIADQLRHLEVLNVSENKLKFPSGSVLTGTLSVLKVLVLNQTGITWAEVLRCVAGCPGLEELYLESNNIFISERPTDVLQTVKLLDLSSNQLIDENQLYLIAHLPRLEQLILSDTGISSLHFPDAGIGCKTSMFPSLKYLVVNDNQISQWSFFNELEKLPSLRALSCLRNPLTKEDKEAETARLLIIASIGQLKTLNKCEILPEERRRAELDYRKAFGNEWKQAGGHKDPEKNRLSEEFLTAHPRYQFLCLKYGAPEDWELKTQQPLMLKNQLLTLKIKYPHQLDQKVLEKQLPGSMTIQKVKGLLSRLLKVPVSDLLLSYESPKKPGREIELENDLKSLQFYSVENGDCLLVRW
inactive: [1] 0.02 | [2] 0.049 | [3] -0.016 | [4] 0.004 | [5] 0.014 | [6] 0.001 | [7] -0.07 | [8] -0.027 | [9] 0.038 | [10] -0.002 | [11] -0.027 | [12] 0.004 | [13] 0.037 | [14] 0.01 | [15] -0.004 | [16] 0.003 | [17] 0.004 | [18] -0.007 | [19] 0.025 | [20] -0.016

TMEM87A (UniProt Q8NBN3)
inactive: [1] -0.015 | [2] -0.021 | [3] 0.01 | [4] 0.037 | [5] -0.02 | [6] -0.02 | [7] -0.027 | [8] 0.031 | [9] -0.004 | [10] -0.028 | [11] -0.002 | [12] 0.019 | [13] -0.031 | [14] -0.035 | [15] -0.075 | [16] -0.017 | [17] -0.02 | [18] 0.016 | [19] 0.004 | [20] -0.02

TNIK isoform 4 (UniProt Q9UKE5)
Sequence of UniProt Q9UKE5 (Q9UKE5 whole entry, looked up): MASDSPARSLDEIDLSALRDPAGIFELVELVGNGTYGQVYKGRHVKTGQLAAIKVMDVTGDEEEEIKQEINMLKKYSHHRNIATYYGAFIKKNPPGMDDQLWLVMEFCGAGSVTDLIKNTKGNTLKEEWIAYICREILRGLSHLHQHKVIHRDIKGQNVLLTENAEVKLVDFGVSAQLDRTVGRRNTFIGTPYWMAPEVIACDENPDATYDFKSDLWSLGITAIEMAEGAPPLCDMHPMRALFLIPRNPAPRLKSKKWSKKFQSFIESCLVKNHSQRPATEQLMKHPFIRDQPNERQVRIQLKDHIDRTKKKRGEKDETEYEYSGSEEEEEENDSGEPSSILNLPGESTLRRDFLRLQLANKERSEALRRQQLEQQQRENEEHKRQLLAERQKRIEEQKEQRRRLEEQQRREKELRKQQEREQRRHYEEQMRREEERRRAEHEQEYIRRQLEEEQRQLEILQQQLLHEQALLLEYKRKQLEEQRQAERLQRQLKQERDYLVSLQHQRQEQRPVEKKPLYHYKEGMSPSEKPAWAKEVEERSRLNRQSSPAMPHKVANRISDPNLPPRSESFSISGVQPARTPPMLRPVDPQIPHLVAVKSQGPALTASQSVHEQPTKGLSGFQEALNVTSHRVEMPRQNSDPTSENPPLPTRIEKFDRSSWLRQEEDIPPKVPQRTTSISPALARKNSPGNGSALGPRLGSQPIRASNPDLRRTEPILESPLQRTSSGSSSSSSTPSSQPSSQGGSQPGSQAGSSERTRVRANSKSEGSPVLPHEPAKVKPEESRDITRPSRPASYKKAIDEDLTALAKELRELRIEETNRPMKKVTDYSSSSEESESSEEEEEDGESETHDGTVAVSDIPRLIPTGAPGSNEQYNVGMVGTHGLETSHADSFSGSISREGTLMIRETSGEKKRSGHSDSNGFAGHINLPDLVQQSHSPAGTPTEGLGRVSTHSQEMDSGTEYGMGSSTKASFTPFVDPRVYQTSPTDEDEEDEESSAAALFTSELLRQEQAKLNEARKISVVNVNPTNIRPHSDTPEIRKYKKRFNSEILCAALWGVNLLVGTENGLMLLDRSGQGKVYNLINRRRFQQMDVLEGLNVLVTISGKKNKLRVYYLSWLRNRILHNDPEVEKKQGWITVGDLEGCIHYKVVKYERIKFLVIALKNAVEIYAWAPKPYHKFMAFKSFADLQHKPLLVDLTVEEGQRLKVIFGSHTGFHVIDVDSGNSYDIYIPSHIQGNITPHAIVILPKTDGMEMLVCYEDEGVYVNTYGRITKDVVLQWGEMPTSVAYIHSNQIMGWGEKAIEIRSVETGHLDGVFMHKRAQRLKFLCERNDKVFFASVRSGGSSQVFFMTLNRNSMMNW
inactive: [1] -0.015 | [2] -0.037 | [3] -0.035 | [4] 0.119 | [5] 0.003 | [6] 0.125 | [7] 0.244 | [8] 0.113 | [9] -0.031 | [10] -0.019 | [11] 0.008 | [13] -0.024 | [14] -0.005 | [15] 0.046 | [16] -0.013 | [17] -0.019 | [18] 0.186 | [19] -0.012 | [20] -0.068
active: [12] 0.374

TBC1D2B (UniProt Q9UPU7)
inactive: [1] -0.005 | [2] -0.028 | [3] 0.098 | [4] 0.03 | [5] -0.053 | [6] 0.042 | [7] -0.111 | [8] -0.031 | [9] -0.024 | [10] -0.075 | [11] 0.075 | [12] -0.017 | [13] 0.008 | [14] 0.003 | [15] -0.054 | [16] 0.058 | [17] 0.006 | [18] -0.03 | [19] 0.031 | [20] 0.025

TUBB6 (UniProt Q9BUF5)
inactive: [1] 0.039 | [2] 0.051 | [3] -0.002 | [4] 0.017 | [5] 0 | [6] 0.005 | [7] 0.009 | [8] -0.013 | [9] 0.057 | [10] -0.003 | [11] -0.005 | [12] 0.012 | [13] 0.023 | [14] -0.038 | [15] 0.027 | [16] 0.012 | [17] 0.025 | [18] -0.024 | [19] -0.009 | [20] 0.025

UCHL5 isoform 3 (UniProt Q9Y5K5)
Sequence of UniProt Q9Y5K5 (Q9Y5K5 whole entry, looked up): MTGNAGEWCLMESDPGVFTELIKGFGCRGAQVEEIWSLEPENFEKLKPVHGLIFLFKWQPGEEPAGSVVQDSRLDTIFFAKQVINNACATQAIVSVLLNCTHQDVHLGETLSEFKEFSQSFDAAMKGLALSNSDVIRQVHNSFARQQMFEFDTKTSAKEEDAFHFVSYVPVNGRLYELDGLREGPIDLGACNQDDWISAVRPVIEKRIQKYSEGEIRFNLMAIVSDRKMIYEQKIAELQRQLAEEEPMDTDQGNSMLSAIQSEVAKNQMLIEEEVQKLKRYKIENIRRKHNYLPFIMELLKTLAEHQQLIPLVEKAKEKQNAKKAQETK
inactive: [1] -0.015 | [2] -0.012 | [3] 0.015 | [4] -0.018 | [5] 0.01 | [6] -0.005 | [7] 0.001 | [8] 0 | [9] -0.014 | [10] -0.018 | [11] 0 | [12] -0.001 | [13] 0.01 | [14] -0.008 | [15] 0.015 | [16] 0.014 | [17] 0.011 | [18] -0.029 | [19] 0.004 | [20] 0.012

TUBB (UniProt P07437)
inactive: [1] 0.029 | [2] -0.017 | [3] 0.014 | [4] -0.006 | [5] 0.008 | [6] 0.008 | [7] -0.03 | [8] 0.006 | [9] 0.043 | [10] 0.027 | [11] -0.013 | [12] 0.011 | [13] 0.038 | [14] -0.009 | [15] 0.037 | [16] 0.049 | [17] 0.003 | [18] 0.007 | [19] 0.014 | [20] 0.009

TYW3 (UniProt Q6IPR3)
Sequence of UniProt Q6IPR3 (Q6IPR3 whole entry, looked up): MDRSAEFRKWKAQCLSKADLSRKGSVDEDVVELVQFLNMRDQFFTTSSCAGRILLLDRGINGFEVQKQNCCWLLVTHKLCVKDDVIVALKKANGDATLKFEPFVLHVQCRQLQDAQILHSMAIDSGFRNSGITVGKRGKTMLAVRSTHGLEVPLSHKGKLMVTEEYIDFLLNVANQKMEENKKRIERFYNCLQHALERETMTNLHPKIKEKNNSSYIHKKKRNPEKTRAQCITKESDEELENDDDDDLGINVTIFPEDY
inactive: [1] -0.002 | [2] 0.003 | [3] 0.063 | [4] -0.032 | [5] -0.008 | [6] 0.002 | [7] -0.07 | [8] -0.054 | [9] 0.014 | [10] 0.018 | [11] -0.052 | [12] -0.054 | [13] -0.016 | [14] -0.081 | [15] 0.043 | [16] -0.015 | [17] -0.021 | [18] 0.025 | [19] 0.01 | [20] -0.004

TRIM23 (UniProt P36406)
inactive: [1] -0.044 | [2] -0.022 | [3] 0.037 | [4] 0.014 | [5] 0.034 | [6] 0.493 | [7] -0.011 | [8] -0.017 | [9] 0.105 | [10] 0.183 | [11] -0.031 | [12] 0.061 | [13] -0.102 | [14] -0.085 | [15] -0.056 | [16] 0.026 | [17] -0.065 | [18] 0.099 | [19] -0.22 | [20] -0.022

TMPO (UniProt P42166)
Sequence of UniProt P42166 (P42166 whole entry, looked up): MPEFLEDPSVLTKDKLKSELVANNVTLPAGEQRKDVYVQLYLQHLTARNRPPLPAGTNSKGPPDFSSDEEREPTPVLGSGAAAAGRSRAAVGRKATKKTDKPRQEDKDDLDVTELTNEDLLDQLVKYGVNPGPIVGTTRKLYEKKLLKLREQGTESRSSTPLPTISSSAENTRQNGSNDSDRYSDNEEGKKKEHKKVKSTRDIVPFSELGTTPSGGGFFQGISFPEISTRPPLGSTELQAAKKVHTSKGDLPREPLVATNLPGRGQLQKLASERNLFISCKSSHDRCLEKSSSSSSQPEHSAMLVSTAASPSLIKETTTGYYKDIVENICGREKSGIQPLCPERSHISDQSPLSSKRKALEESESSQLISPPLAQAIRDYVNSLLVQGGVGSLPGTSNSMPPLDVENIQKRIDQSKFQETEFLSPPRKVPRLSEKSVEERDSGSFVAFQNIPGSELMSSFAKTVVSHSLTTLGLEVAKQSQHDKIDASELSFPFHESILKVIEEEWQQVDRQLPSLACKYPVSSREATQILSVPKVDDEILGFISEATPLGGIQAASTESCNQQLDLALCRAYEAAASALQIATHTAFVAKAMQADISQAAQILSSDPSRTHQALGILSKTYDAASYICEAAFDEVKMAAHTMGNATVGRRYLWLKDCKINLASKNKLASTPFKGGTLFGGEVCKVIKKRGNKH
inactive: [1] 0.026 | [2] -0.038 | [3] 0.012 | [4] -0.097 | [5] -0.03 | [6] -0.024 | [7] -0.026 | [8] -0.004 | [9] 0.005 | [10] 0.008 | [11] -0.025 | [12] -0.018 | [13] -0.087 | [14] -0.004 | [15] 0.018 | [16] 0.011 | [17] 0 | [18] 0.024 | [19] 0.047 | [20] -0.026

TMOD1 (UniProt P28289)
Sequence of UniProt P28289 (P28289 whole entry, looked up): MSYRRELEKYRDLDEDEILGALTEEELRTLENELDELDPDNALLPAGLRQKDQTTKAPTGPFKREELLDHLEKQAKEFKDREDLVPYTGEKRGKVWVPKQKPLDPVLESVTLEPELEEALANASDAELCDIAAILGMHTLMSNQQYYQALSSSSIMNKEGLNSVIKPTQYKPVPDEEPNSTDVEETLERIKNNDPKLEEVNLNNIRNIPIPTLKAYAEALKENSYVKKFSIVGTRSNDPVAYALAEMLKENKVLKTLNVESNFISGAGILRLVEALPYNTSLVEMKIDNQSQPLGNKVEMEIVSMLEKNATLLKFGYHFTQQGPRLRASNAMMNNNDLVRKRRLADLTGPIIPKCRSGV
inactive: [1] 0.002 | [2] -0.091 | [3] 0.018 | [4] 0.018 | [5] -0.001 | [6] 0.003 | [7] 0.013 | [8] -0.005 | [9] -0.002 | [10] 0.012 | [11] 0.002 | [12] 0.007 | [13] -0.015 | [14] -0.02 | [15] 0 | [16] -0.004 | [17] 0.006 | [18] 0 | [19] 0.016 | [20] -0.019

TTC4 (UniProt O95801)
Sequence of UniProt O95801 (O95801 whole entry, looked up): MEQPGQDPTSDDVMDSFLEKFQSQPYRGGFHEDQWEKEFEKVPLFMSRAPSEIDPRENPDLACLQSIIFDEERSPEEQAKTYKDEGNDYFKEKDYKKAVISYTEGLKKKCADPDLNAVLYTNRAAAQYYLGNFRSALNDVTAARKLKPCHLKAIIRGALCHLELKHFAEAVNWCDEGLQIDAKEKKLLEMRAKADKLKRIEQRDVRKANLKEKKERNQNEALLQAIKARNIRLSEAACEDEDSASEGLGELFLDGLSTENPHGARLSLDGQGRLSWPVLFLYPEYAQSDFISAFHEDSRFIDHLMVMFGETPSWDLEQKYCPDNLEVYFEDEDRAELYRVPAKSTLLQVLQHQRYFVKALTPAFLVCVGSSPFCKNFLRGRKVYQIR
inactive: [1] 0.01 | [2] 0.013 | [3] 0.001 | [4] 0.003 | [5] 0.005 | [6] 0.007 | [7] -0.038 | [8] -0.029 | [9] 0.025 | [10] -0.008 | [11] 0.002 | [12] 0.015 | [13] 0.005 | [14] 0.011 | [15] 0.03 | [16] -0.029 | [17] -0.033 | [18] 0.026 | [19] 0.029 | [20] 0

UBTF (UniProt P17480)
Sequence of UniProt P17480 (P17480 whole entry, looked up): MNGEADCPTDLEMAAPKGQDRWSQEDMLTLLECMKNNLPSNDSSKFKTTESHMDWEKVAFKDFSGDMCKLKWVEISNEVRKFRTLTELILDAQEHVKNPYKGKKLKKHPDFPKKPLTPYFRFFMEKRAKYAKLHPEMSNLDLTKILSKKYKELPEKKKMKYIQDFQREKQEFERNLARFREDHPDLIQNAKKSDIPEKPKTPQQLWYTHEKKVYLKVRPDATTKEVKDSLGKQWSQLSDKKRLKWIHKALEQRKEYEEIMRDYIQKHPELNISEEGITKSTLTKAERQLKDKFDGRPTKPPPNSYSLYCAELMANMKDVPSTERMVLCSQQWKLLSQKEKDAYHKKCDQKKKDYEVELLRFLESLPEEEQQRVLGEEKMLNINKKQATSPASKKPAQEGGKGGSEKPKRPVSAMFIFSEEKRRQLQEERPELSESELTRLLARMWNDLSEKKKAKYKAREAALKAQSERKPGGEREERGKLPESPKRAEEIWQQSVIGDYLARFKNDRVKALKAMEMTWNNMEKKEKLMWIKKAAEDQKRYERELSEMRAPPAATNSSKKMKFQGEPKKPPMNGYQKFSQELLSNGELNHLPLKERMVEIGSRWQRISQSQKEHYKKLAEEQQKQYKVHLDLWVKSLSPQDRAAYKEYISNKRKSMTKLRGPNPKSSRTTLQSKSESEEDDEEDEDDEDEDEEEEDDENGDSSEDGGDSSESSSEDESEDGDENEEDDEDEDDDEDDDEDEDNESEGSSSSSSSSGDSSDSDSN
inactive: [1] 0.02 | [2] 0.015 | [3] 0.018 | [4] 0.03 | [5] -0.009 | [6] 0.002 | [7] 0.027 | [8] 0.009 | [9] -0.022 | [10] -0.024 | [11] 0.026 | [12] 0.025 | [13] 0.017 | [14] -0.002 | [15] 0.016 | [16] 0.046 | [17] -0.075 | [18] -0.022 | [19] 0.044 | [20] -0.002

TTI1 (UniProt O43156)
inactive: [1] -0.017 | [2] 0.033 | [3] -0.049 | [4] 0.003 | [5] -0.012 | [6] -0.02 | [7] -0.003 | [8] -0.032 | [9] -0.037 | [10] 0.015 | [11] 0 | [12] 0.014 | [13] 0.018 | [14] -0.049 | [15] -0.029 | [16] 0.013 | [17] 0.02 | [18] 0.068 | [19] -0.009 | [20] 0.026

UBE4A isoform 2 (UniProt Q14139)
inactive: [1] 0.031 | [2] 0.091 | [3] 0.023 | [4] 0.013 | [5] -0.023 | [6] -0.021 | [7] -0.082 | [8] -0.028 | [9] 0.035 | [10] 0.004 | [11] -0.025 | [12] 0.018 | [13] 0.038 | [14] -0.038 | [15] -0.023 | [16] 0.03 | [17] 0.019 | [18] -0.009 | [19] 0.034 | [20] -0.009

THOC5 (UniProt Q13769)
inactive: [1] 0.013 | [2] -0.105 | [3] 0.036 | [4] -0.035 | [5] 0.008 | [6] -0.001 | [7] -0.016 | [8] 0.005 | [9] 0.001 | [10] -0.012 | [11] 0.023 | [12] 0.004 | [13] 0.015 | [14] -0.011 | [15] 0.008 | [16] -0.011 | [17] -0.002 | [18] 0.004 | [19] 0.018 | [20] -0.001
